Source: PubChem BioAssay
Rows were chosen to be rich in hits. Some 10% of all compounds tested hit in one or more screens of this group.
MmCpn inh: M. maripaludis TRiC chaperonin inhibition. purified Mm-Cpn ATPase, ADP Transcreener TR-FRET. Potency, µM (highest dose often 76.9 µM), for the others: at the highest dose activity, negative = inhibition, actives largely listed as inhibitors. 0.031% of 330,000 active. AID 504842; note: potency is the fitted concentration of half-maximal effect; nearly all actives have a fitted effect of over 80% in size
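TR-FRET (320 nm excitation; 590 and 665 nm emission) reports ADP made from 10 uM ATP by 25 nM enzyme; compounds were preincubated 10 min, reaction run 30 min, both at 37°C.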
Sfp PPTase inh: Sfp phosphopantetheinyl transferase inhibition; Q9F4F7; AID 1490; 3.5% of 310,000 active; Potency, µM, inactives show largest response in the series, negative = inhibition, most hits filed as inhibitors; Biochemical Sfp PPTase activity, qHTS;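 note: the enzyme is Sfp with the accession as filed and its product quenches rhodamine fluorescence; potency is the fitted concentration of half-maximal effect; 0% = enzyme reaction without inhibitor and -100% = no enzyme wells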
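Sfp 15 nM + cpd, 15 min RT; start w/ rhodamine-CoA 5 uM, BHQ-2-YbbR 12.5 uM (final); 50 mM Hepes pH 7.6, 10 mM MgCl2, 0.01% NP-40, 0.01% BSA; read 525/598 nm at 0 and 30 min.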
VDR inh: vitamin D3 receptor (human) inhibition; VDR-SRC2-3 peptide fluorescence polarization, 2 h; AID 504847; P11473; Potency, µM, for inactives: max response, negative = inhibition, actives largely listed as inhibitors; 0.93% of 400,000 active; note: potency is the fitted concentration of half-maximal effect
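FP read-out; VDR + SRC2-3 coactivator peptide; 23 nl compound by pintool; 2 h RT incubation; reagents held at 4 deg C, protected from light.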
CCT chaperon mod: cytosolic chaperonin activity modulation. purified chaperonin ATPase assay, HTRF ADP detection, 30 min. activity change, % (no concentration beside the values), hits read low. 0.3% of 360,000 active; in the data active = activity change below about -30%
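TRiC (40 or 20 nM final, by batch activity) in 30 mM Tris pH 7.4, 100 mM KCl, 5 mM MgCl2, 1 mM DTT was treated with compound at 76 uM single dose, then 10 uM ATP, 30 min at 37 °C. ADP was read by HTRF Transcreener.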
G9a inh: inhibitors of human histone lysine methyltransferase G9a | Q96KQ7 | G9a H3K9 monomethylation, AlphaScreen, 2 h | Potency, µM (doses to about 102 µM), inactives show at the top dose activity, negative = inhibition, hits mostly inhibitors | 8.8% of 350,000 active | AID 504332; note: potency is the fitted concentration of half-maximal effect; nearly all actives have a fitted effect of over 75% in size
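Using a bead-based AlphaScreen, monomethylated H3K9 product from 2 h room-temperature reactions (G9a 20 nM, peptide 500 nM, SAM 20 uM) was detected with 0.5 ug/mL rabbit anti-H3K9me1 antibody.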
PLK1 PBD inh: inhibitors of human PLK1 polo-box domain binding; P53350; Potency, µM, for the others: max response, negative = inhibition, most hits filed as inhibitors; 2.8% of 360,000 active; Plk1 PBD binding of FITC phosphopeptide, fluorescence polarization; note: potency is the fitted concentration of half-maximal effect; series mostly up to about 57 µM; nearly all actives have a fitted effect of over 65% in size
Target sequence (P53350 whole entry, looked up, the tested form may be a part): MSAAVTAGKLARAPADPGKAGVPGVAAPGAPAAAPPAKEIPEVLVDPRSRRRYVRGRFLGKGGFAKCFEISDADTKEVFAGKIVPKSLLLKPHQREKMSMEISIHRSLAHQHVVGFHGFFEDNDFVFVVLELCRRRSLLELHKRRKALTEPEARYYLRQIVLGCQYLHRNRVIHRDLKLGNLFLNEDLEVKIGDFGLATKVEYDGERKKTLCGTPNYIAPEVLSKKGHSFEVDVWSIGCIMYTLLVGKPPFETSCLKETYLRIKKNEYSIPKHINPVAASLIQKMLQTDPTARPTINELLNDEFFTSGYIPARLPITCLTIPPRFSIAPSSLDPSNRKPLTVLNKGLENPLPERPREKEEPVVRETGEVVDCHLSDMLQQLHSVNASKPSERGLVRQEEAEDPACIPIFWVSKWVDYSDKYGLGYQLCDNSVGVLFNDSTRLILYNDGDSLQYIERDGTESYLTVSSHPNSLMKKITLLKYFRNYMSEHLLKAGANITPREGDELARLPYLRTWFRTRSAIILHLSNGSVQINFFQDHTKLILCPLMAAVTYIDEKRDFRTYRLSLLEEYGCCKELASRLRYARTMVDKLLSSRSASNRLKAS
An asterisk follows results filed as active; ? = inconclusive; . = not tested or not shown; ! = repeats disagree; [ ] = dose if it differs, or a comment. Unless noted, calls come from the whole dose curve; as a rule, active = well fitted curve in the direction sought with a large enough effect; inconclusive = small, poorly fitted or top-dose-only effect, or another doubt; inactive = no such curve, though single readings can be large; an effect the other way counts as inactive or inconclusive. Unless noted, % is set by controls: 0 for no effect and ±100 for the full control effect.

SMILES	MmCpn inh	Sfp PPTase inh	VDR inh	CCT chaperon mod	G9a inh	PLK1 PBD inh
Cc1ccc(NC2CCCN(C(=O)c3cccnc3)C2)cc1C (stereo unspecified)	0%	11%	4%	-2	-1%	2%
CCN(CC)c1ccc(NC(=O)C2CCN(S(=O)(=O)c3c(C)noc3/C=C/c3ccccc3F)CC2)c(C)c1	.	.	4%	.	-50%[59 µM]	.
Cn1c(=O)c2[nH]c(NN=Cc3ccccc3)nc2n(C)c1=O	.	.	-2%	-5	.	-10%
NC(=O)c1cc(S(=O)(=O)N2CCc3ccccc3C2)cs1	2%	0%	?	-2	-4%	21µM*
CCN1CCN(C(=O)Nc2ccccc2OC)CC1	2%	?	5%	-3	2.2µM*	-13%
COc1ccc(/C=C2\CCCC3C2=NN(C(=O)c2ccco2)C3c2ccc(OC)c(OC)c2)cc1OC (stereo unspecified)	0%	-26%	12%	1	-1%	1%
Cc1ccc(C)c(NC(=O)CN2CCCN(Cc3cccc(Cl)c3)S2(=O)=O)c1	.	.	10%	.	3%[59 µM]	.
O=c1c(-c2cc(F)cc(F)c2)nc2cnc(N3CCOCC3)nc2n1Cc1cccs1	.	19%	-2%	.	8%[0.501 µM]	.
c1ccc(-c2ccc(-c3cnc4n3CCCCC4)cc2)cc1	-1%	-3%	21%	3	18µM*	-8%
COc1ccc(-n2c3c(cc(-c4nc(-c5ccc(Cl)cc5)cs4)c2=O)C(=O)CC(C)(C)C3)cc1	.	.	-10%	.	4.5µM*	.
O=C(/C=C/C(=O)Oc1ccccc1C(=O)O)Oc1ccccc1C(=O)O	.	-5%	-15%	.	.	.
CC1=C(C(=O)Nc2ccccc2)C(c2cccc(O)c2)n2nc(-c3ccccc3Cl)nc2N1 (stereo unspecified)	.	.	-19%	.	-1%[59 µM]	.
CCCOC(=O)C1=C(C)NC(=O)NC1c1ccc(Br)s1 (stereo unspecified)	-7%	-3%	-7%	0	-25%	24µM*
Cc1ccc2c(C)c(C(=O)N3CCN(Cc4ccc5c(c4)OCO5)CC3)oc2c1C	-1%	79µM*	12%	-1	50µM*	4%
Cc1ccc(CS(=O)(=O)Cc2ccc(C(=O)NCc3ccccn3)o2)cc1	1%	50µM*	7%	-4	?	-2%
COc1ccc(Br)cc1CNC(=O)CN1C(=O)CSc2ccc(S(=O)(=O)N3CCOCC3)cc21	.	.	3%	.	-2%[59 µM]	.
COc1ccc(-n2c(SCC(=O)N3CCCC(C)C3)nnc2-c2cccnc2)cc1 (stereo unspecified)	-1%	6%	-6%	-1	-3%	0%
O=C(NNC(=O)C12CC3CC(CC(C3)C1)C2)c1cnccn1	0%	-28%	-7%	-1	3.2µM*	-3%
COC(=O)C/C=C\[C@@H](C)[C@@H](/C=N\OC[C@@H](O)[C@H]1O[C@H]2OC(C)(C)O[C@H]2[C@@H]1O)OC	.	14%	.	.	.	.
O=C(c1ccccc1Oc1ccc([N+](=O)[O-])cc1)N1CCOCC1	1%	17%	3%	1	20%	8%
C[C@]12CC[C@@H]3c4ccc(O)cc4CC[C@H]3[C@@H]1CC[C@@H]2O	1%	-9%	4%	-1	20µM*!	1%
CCOC(=O)CSc1nc2c(sc3cccc(F)c32)c(=O)n1Cc1ccc(OC)cc1	.	.	10%	.	16%[59 µM]	.
Cc1ccc(C)c(S(=O)(=O)N2CCN(CC(=O)Nc3ccc4c(c3)OCCO4)CC2)c1	1%	16%	9%	-1	4%[12.7 µM]	-6%
COCCn1c(C)cc(C(=O)CSc2nc3ccccc3s2)c1C	-6%	-74%	-15%	-2	?	-1%
CC(=O)CC(=O)Nc1ccn(-c2ccccc2)n1	-1%	7%	3%	-1	19%	-5%
SMILES	MmCpn inh	Sfp PPTase inh	VDR inh	CCT chaperon mod	G9a inh	PLK1 PBD inh
COc1cccc(Cc2n[nH]c(=S)n2Cc2ccco2)c1	-1%	-1%	9%	1	7.9µM*	-12%
CCOc1ccc(Cc2nnc(SCC(=O)c3ccc(OC)cc3)o2)cc1	1%	4%	-8%	0	?	0%
Cc1nc2cc(NCc3ccc(Cl)cc3)ccc2n1C	0%	-7%	14%	0	.	-1%
C=CCn1c(-c2csc3c2CCC(C)C3)n[nH]c1=S (stereo unspecified)	-1%	6%	-10%	0	1.4µM*	-15%
Cc1cccc(NC(=O)CNC(=O)CN2C(=O)NC3(CCc4ccccc43)C2=O)c1C (stereo unspecified)	3%	.	-6%	-2	45µM*	-8%
O=C(O)c1[nH]c2ccccc2c1C(c1c(F)cccc1Cl)c1c(C(=O)O)[nH]c2ccccc12	0%	12%	?	-1	?	?
CC(=O)Nc1ccc(S(=O)(=O)N(Cc2ccccc2)Cc2ccccc2)cc1	.	.	-13%	.	-2%[59 µM]	.
N#Cc1c(C(F)(F)F)cc(-c2ccc(Cl)c(Cl)c2)nc1SCCN1CCOCC1	-5%	17%	-11%	-3	56µM*	-10%
O=C(c1cc2ccccc2oc1=O)N(Cc1cccs1)Cc1cccs1	-2%	6%	?	1	5%[59 µM]	15µM*
COc1ccc(N2C(=O)CSC23C(=O)N(CC(=O)Nc2ccccc2F)c2ccccc23)cc1 (stereo unspecified)	.	.	4%	.	-30%[59 µM]	.
Nc1ncc(S(=O)(=O)NCc2ccc(Cl)cc2)cn1	.	.	14%	.	1%[59 µM]	.
CCOC(=O)Cc1ccc(NC(=O)NCc2ccc3c(c2)CCN3C(=O)CC)cc1	.	.	5%	.	5%[59 µM]	.
CCN(CC)c1ccc(NC(=O)c2ccc(Br)o2)cc1	-1%	-2%	-7%	-4	2.2µM*	-2%
OCCNc1nc(N2CCN(c3ccccc3)CC2)nc2ccccc12	?	3%	9%	2	79µM*	4%
COc1ccc(N2CCN(C(=O)c3cn(CC4CCCCC4)nn3)CC2)cc1	2%	5%	8%	0	35µM*	-22%
Cc1nn(CC(=O)NC2C(=O)N3C(C(=O)O)=C(CSc4nnnn4C)CSC23)cc1Br (stereo unspecified)	2%	?	1%	1	40µM*	-11%
CCN1CCN(c2ccc(S(=O)(=O)N3CCOCC3)cc2NC(=O)c2cc(F)c(F)c(F)c2F)CC1	.	.	.	1	.	-5%
CCCN(CCC)CCCNC(=O)Cn1ncn2c(cc3sc(CC)cc32)c1=O	.	.	-17%	.	-20%[59 µM]	.
Oc1ccccc1Nc1ncnc2c1oc1ccccc12	1%	6%	1%	1	?	-6%
